Results reported in PubChem BioAssay (NCI).
The panel holds about 79,000 compounds, 15% with a hit somewhere; the sample as a whole holds those more often. Calls of active or inactive are those of the source. Rule as the data show it: active = growth inhibition above about 70%; inactive = the rest.

What was measured:
[1] = NCI Yeast Anticancer Drug Screen. Data for the rad50 strain (AID 155);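 also: 0% = growth of vehicle-only cultures of the same strain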; conditions: S. cerevisiae rad50 strain growth inhibition; at 50.0 µM; active compounds read high
In short: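 Growth of the mutant yeast was measured after compound exposure and referenced to vehicle-treated cultures.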

[2] = NCI Yeast Anticancer Drug Screen. Data for the mec2-1 strain (AID 157); conditions: S. cerevisiae mec2-1 strain, at 50.0 µM, active compounds read high
In short: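 Yeast mec2-1 mutant treated with compound. Readout: growth inhibition vs vehicle controls.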

[3] = NCI Yeast Anticancer Drug Screen. Data for the sgs1 mgt1 strain (AID 161);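 also: 0% = growth of cultures given vehicle only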; conditions: S. cerevisiae sgs1 mgt1 strain, at 50.0 µM, active compounds read high
In short: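 Inhibition of yeast growth, normalised to vehicle-treated controls, is reported for a strain bearing genetic alterations in DNA damage repair.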

[4] = NCI Yeast Anticancer Drug Screen. Data for the cln2 rad14 strain (AID 165);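 also: 0% = growth equal to vehicle treated cultures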; conditions: S. cerevisiae cln2 rad14 strain, at 50.0 µM, active compounds read high
In short: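 cln2 rad14 yeast strain; compound exposure; growth inhibition read vs vehicle controls.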

[5] = NCI Yeast Anticancer Drug Screen. Data for the bub3 strain (AID 167); conditions: S. cerevisiae bub3 mutant strain, at 50.0 µM, active compounds read high
In short: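 Whole-cell yeast assay. The mutant strain was incubated with compounds, and growth inhibition was determined by comparison with vehicle-treated cells.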

[6] = NCI Yeast Anticancer Drug Screen. Data for the mlh1 rad18 strain (AID 175); conditions: S. cerevisiae mlh1 rad18 strain growth inhibition; at 50.0 µM; active compounds read high
In short: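 Yeast w/ defined DNA-repair lesions; compound exposure; growth vs vehicle controls → % inhibition.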

Measured: growth inhibition

O=C1Nc2ccccc2C12OCCS2 (stereo unspecified)
inactive: [1] -4.1% | [2] 25.2% | [3] 17.2% | [4] -7.4% | [5] 5.25% | [6] 7.25%

CC1CCCc2c1c1ccc3c(O)cccc3c1oc2=O (stereo unspecified)
inactive: [1] -10% | [2] -4.15% | [3] -15.4% | [4] 16.9% | [5] -5.95% | [6] -18.9%

CN1CCc2ccccc2/C(=C(/O)c2ccccc2)C1=O
inactive: [1] 28.8% | [2] 7.15% | [3] 12.3% | [4] 24.9% | [5] 13.3% | [6] 10.1%

O=c1[nH]c(=O)n(COC(CO)CO)cc1-c1ccccc1
inactive: [1] -24.4% | [2] -31.8% | [3] 2.65% | [4] -4.15% | [5] -18.4% | [6] -19.9%

N#Cc1ccc2ccccc2c1
inactive: [1] 4.65% | [2] -7% | [3] 3% | [4] -4.65% | [5] 10.7% | [6] -16.8%

CCOC(=O)C1=C(C)N(C2OC(COC(=O)c3ccccc3)C(OC(=O)c3ccccc3)C2OC(=O)c2ccccc2)C(=S)NC1c1ccccc1 (stereo unspecified)
inactive: [1] -0.8% | [2] -27.1% | [3] 10.6% | [4] -2.6% | [5] -4.85% | [6] -6.05%

COC(=O)/C(=N/O)C(C(=O)OC)C(=O)C(=O)Nc1c(Cl)cc(C)cc1S(=O)(=O)O (stereo unspecified)
inactive: [1] 6.4% | [2] 4.35% | [3] -22.4% | [4] -14.1% | [5] -2.9% | [6] 8.15%

O=C(O)c1c(Br)c(Br)c(Br)c(Br)c1C(=O)Nc1ccc([N+](=O)[O-])cc1
inactive: [1] -14.6% | [2] 2.65% | [3] 3.35% | [4] 4.75% | [5] 3.15% | [6] -1.05%

C=Cn1c([N+](=O)[O-])cnc1/C=C/c1ccc(C(=O)OCCN2CCOCC2)cc1
inactive: [1] 68.8% | [2] 16.4% | [4] 34.9% | [5] -10.2% | [6] 53%
active: [3] 78.3%

CCN(CC)C(=O)C1CCN(Cc2c[nH]c3ccccc23)CC1
inactive: [1] -3.05% | [2] -6.85% | [3] -10.2% | [4] -53% | [5] 2.75% | [6] -0.2%

CSc1ccc(NC(=O)Nc2cc(C)ccn2)cc1
inactive: [1] 5.8% | [2] -11.1% | [3] -45.7% | [4] -37.8% | [5] -61% | [6] 10.6%

Cc1ccc(S(=O)(=O)O/C=C2/CCOC2=O)cc1
inactive: [1] 29.6% | [2] 43.2% | [3] 29.9% | [4] 28.8% | [5] 38.2% | [6] 60.9%

CCCCS(=O)(=O)N1CCCC1
inactive: [1] 4.15% | [2] -10.3% | [3] 1.9% | [4] -28.2% | [5] -5% | [6] -5.85%

COc1cc([C@@H]2OC(=O)C3C2C(=O)O[C@H]3c2ccc(O)c(OC)c2)ccc1O (stereo partly specified)
inactive: [1] 7.55% | [2] 14.2% | [3] 9.25% | [4] 17.4% | [5] 0.55% | [6] 24.2%

CCc1ccc(O)cc1
inactive: [1] -3.4% | [2] -25.9% | [3] 13.3% | [4] 5.85% | [5] -11.9% | [6] 6.3%

N#CC(c1ccccc1)N1CCCN(C(C#N)c2ccccc2)C1c1ccccc1O (stereo unspecified)
inactive: [1] 31.4% | [2] -8.65% | [3] -6.85% | [4] 17.9% | [5] 18.4% | [6] 13.2%

COc1ccc(NC(=O)C(=O)C(C(=O)c2ccccc2)C2OC(=O)c3ccccc32)c([N+](=O)[O-])c1 (stereo unspecified)
inactive: [1] 8.85% | [2] 5.6% | [3] -23.2% | [4] 26.1% | [5] 28.4% | [6] 8.1%

O=C1c2ccccc2S(=O)N1OCc1ccccc1 (stereo unspecified)
inactive: [1] -0.85% | [2] 0.75% | [3] 15.4% | [4] -16.6% | [5] 0.95% | [6] 9.6%

O=C(O)c1cc(=O)c2cc3c(cc2o1)OCc1ccccc1-3
inactive: [1] 13.8% | [2] -6.15% | [3] 2.1% | [4] 19.4% | [5] -6.5% | [6] 3.55%

O=C(O)c1cncc(C(=O)O)c1
inactive: [1] -37% | [2] -12.7% | [3] -14.7% | [4] -7.6% | [5] -47.5% | [6] -24.6%

Cc1cc(C)c(-c2c(C)cc(C)c([N+](=O)[O-])c2C)c(C)c1N
active: [1] 98.1% | [2] 98.8% | [3] 98.4% | [4] 96.5% | [5] 97.2% | [6] 97.8%

Cc1ccc(N(C(=O)CC(=O)N/N=C/c2ccccc2O)C(=O)c2ccccc2)cc1
inactive: [1] -6.55% | [2] -16.8% | [3] -2.05% | [4] 8.2% | [5] -27.1% | [6] -10.8%

Cc1ccc(NC(=O)c2cccc(C(=O)Nc3ccc(C)c(Cl)c3)c2)cc1Cl
inactive: [1] -28.1% | [2] -16.6% | [3] -11.2% | [4] -35% | [5] -5.55% | [6] 8.6%

COC(=O)CCC(CCc1ccccc1)(C(C)=O)C(C)=O
inactive: [1] -2.4% | [2] -13.1% | [3] -16.5% | [4] -4.05% | [5] 19.3% | [6] 7.7%

COc1cc(C2C3=C(CCC3=O)Oc3cc4c(cc32)OCO4)cc(OC)c1OC (stereo unspecified)
inactive: [1] 2.55% | [2] 17.1% | [3] -12.2% | [4] 2.05% | [5] -4.55% | [6] 1.8%

N#C/C(=C\c1ccccc1)C(=O)Nc1ccccc1
inactive: [1] 17.3% | [2] 3.5% | [3] -1.35% | [4] -4.15% | [5] -4.7% | [6] 22.6%

O[C@@H]1CC2(Cl)CC1(Cl)C(Cl)=C2Cl (stereo partly specified)
inactive: [1] 19.4% | [2] 5.5% | [3] 11.7% | [4] -2.05% | [5] -4.1% | [6] 18.5%

CC(=O)Oc1cccc2c1ccc1nonc12
inactive: [1] 1.75% | [2] 0.35% | [3] -2.2% | [4] -49.8% | [5] -11.4% | [6] -3%

CCOC(=O)NN(C(=O)OCC)C(=C(c1ccccc1)N1CCOCC1)N(NC(=O)OCC)C(=O)OCC
inactive: [1] 6.3% | [2] 5.6% | [3] -2.7% | [4] 31.1% | [5] -2.25% | [6] 10.8%

Cc1cc2cc3oc(C)cc3cc2o1
inactive: [1] 6.3% | [2] -6.45% | [3] -7.8% | [4] -45.6% | [5] -0.8% | [6] 3.25%

Nc1ccc2ccc3ccc(N)nc3c2n1
inactive: [1] 36% | [2] 38% | [3] 40.7% | [4] -1.8% | [5] 44.1% | [6] 17.1%

CN(C)c1nc(=NCc2ccncc2)ss1
inactive: [1] -38.2% | [2] 8.45% | [3] 2% | [4] -45.4% | [5] 5.85% | [6] -16.8%

CCCCN(Cc1ccccc1)C(=O)Nc1ccccc1
inactive: [1] 4.5% | [2] 30.1% | [3] 33.1% | [4] -8.1% | [5] 39% | [6] 1.2%

O=C(O)CC1CCCCCC1
inactive: [1] 21.9% | [2] 8.25% | [3] 12.8% | [4] 12.9% | [5] 32.8% | [6] 12%

CC12CC(=O)OC(C1)C(=O)c1ccccc12 (stereo unspecified)
inactive: [1] 8.9% | [2] 16.1% | [3] 2.85% | [4] 4.45% | [5] 1.7% | [6] -3.15%

CC1(C)C2CC3C(=CCCC3C(=O)O)C1C2 (stereo unspecified)
inactive: [1] 11.4% | [2] 15.3% | [3] -8.55% | [4] 9.8% | [5] 11.1% | [6] 12.8%

COc1cc(COC(=O)c2ccc(CSc3ccc(Cl)cc3)o2)cc(OC)c1OC
inactive: [1] -19.4% | [2] -33% | [3] -0.75% | [4] -8.4% | [5] -13.9% | [6] -10.8%

Cc1ccc(Cc2nn(C)c(=O)n2-n2cccc2)cc1
inactive: [1] -37.1% | [2] -13.7% | [3] -10% | [4] -1.7% | [5] -19.1% | [6] -7.45%

COc1cc2c(cc1OC)-c1cc3cc(OC)c(OC)cc3c(C)[n+]1CC2 (tested in a mixture with another compound)
inactive: [1] 6.25% | [2] 0% | [3] 11.9% | [4] 19.4% | [5] 11.4% | [6] -66.8%

CN(C)C=NC1CC(C)(C)NC(C)(C)C1
inactive: [1] -18.2% | [2] 2.2% | [3] 3.1% | [4] -49.1% | [5] 13.2% | [6] -12.9%

S=C1CNC(=S)CN1
inactive: [1] -4.15% | [2] -21.9% | [3] 0.7% | [4] 8.75% | [5] 10.8% | [6] -22.9%
